Measurements published in PubChem BioAssay AID2066 (NMMLSC, 2009).
Screen size: about 320,000 compounds; about 50 (0.02%) were called active.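 Rule for the calls: active = GFP response relative to DMSO above a set limit, near screen average plus 3 SD (cut at about 150% in these data); inconclusive = fewer than 70 cells counted for the yeast strain; inactive = the rest.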 What follows is part of a selection rich in actives, with near analogues and random picks from the rest.

Assay: modulators of AGP1-GFP expression in yeast TOR pathway, primary screen, cell-based, multiplex flow cytometry, S. cerevisiae, MLPCN library (AID 2066);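 note: median GFP channel fluorescence of the gated AGP1 strain per well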
Conditions: 3 h, at 10 µM, stronger effect = higher value, GFP as percent of DMSO wells
For Cc1cc(C)cc(OCC(=O)OCC(=O)NC2CCCC2)c1, the GFP response vs DMSO was 87.5% (inactive).
With Cc1ccc(S(=O)(=O)c2nnn3c2nc(N2CCN(c4ccccn4)CC2)c2ccccc23)cc1 the GFP response vs DMSO was 97.1% (inactive).
For CCOC(=O)C(C)n1cnc2scc(-c3ccc(C)c(C)c3)c2c1=O (stereo not given), the GFP response vs DMSO was 93.8% (inactive).
With Cc1ccc(C(c2nnnn2CS(=O)(=O)c2ccc(C)cc2)N2CCC(C)CC2)cc1 (stereo not given) the GFP response vs DMSO was 91.3% (inactive).
For N#C/C=C/N1CCN(Cc2ccc3c(c2)OCO3)CC1, the GFP response vs DMSO was 93% (inactive).
With O=c1cc(Cl)c2ccccc2n1-c1ccccc1 the GFP response vs DMSO was 103% (inactive).
For CCC(C)(C)NC(=O)C(c1ccc(O)cc1)N(Cc1ccco1)C(=O)CCC(=O)Nc1ccccn1 (stereo not given), the GFP response vs DMSO was 100% (inactive).
For CC(C)(C)c1ccc(C(=O)N2CCN(CCNC(=O)C(=O)Nc3ccc(F)cc3)CC2)cc1, the GFP response vs DMSO was 100% (inactive).
In the case of S=c1nc2ccccc2c2nc(-c3cccnc3)[nH]n12, the GFP response vs DMSO is reported as 102% (inactive).
With Cc1ccc(S(=O)(=O)NC2CCCCCC2)cc1 the GFP response vs DMSO was 103% (inactive).
In the case of CCc1ccc(-c2cc3c(=O)n(CC(=O)NCCCN4CCN(Cc5ccccc5)CC4)nc(C)n3n2)cc1, the GFP response vs DMSO is reported as 102% (inactive).
For COc1cc(NC(=O)CCNC(=O)Cn2ccc3ccccc3c2=O)cc(OC)c1OC, the GFP response vs DMSO was 104% (inactive).
For CC1=CC(C)(C)NC(=S)N1NC(=O)c1ccccc1Cl, the GFP response vs DMSO was 109% (inactive).
For Cc1ccc(S(=O)(=O)Nc2ccc3c(c2)C(=O)N([C@H](C)CO)C[C@@H](C)[C@@H](CN(C)C(=O)Nc2cccc4ccccc24)O3)cc1, the GFP response vs DMSO was 96.4% (inactive).
With COc1ccccc1OCc1ccc(C(=O)NC(C)c2ccccc2)o1 (stereo not given) the GFP response vs DMSO was 95.8% (inactive).
With O=C(Nc1ccc(F)cc1)C1CCCN(S(=O)(=O)c2ccc(-n3cnnn3)cc2)C1 (stereo not given) the GFP response vs DMSO was 102% (inactive).
For O=C(OCC(=O)N1CCN(C(=O)c2ccco2)CC1)c1ccc(Cl)c(Cl)c1, the GFP response vs DMSO was 103% (inactive).
For CCn1cc(C(=O)Nc2cc(C)ccc2C)c(=O)c2ccc(C)nc21, the GFP response vs DMSO was 108% (inactive).
For Cc1ccc2c(=O)cc(C(=O)NCCc3ccc(S(N)(=O)=O)cc3)oc2c1C, the GFP response vs DMSO was 93.5% (inactive).
With CN(C)S(=O)(=O)c1cc(C(=O)Nc2ccn(C)n2)c(Cl)cc1Cl the GFP response vs DMSO was 1300% [may fluoresce green] (active).
With CCN1C(=O)N[C@@H](c2ccccc2)[C@H](C(C)=O)[C@H]1C the GFP response vs DMSO was 81.1% (inactive).
In the case of COc1ccc(NC2=CC(=S)NC(C)(C)C2)cc1, the GFP response vs DMSO is reported as 99.9% (inactive).
With Cc1ccc(Oc2cc(NC(=O)CCCn3nc(C)c([N+](=O)[O-])c3C)cc([N+](=O)[O-])c2)cc1 the GFP response vs DMSO was 95.5% (inactive).
With CCOc1ccc(N2C(=O)CSC2=NC#N)cc1 the GFP response vs DMSO was 88.3% (inactive).
With CC(Sc1nnc(Cc2ccc([N+](=O)[O-])cc2)o1)C(N)=O (stereo not given) the GFP response vs DMSO was 97.7% (inactive).
With O=C(COC(=O)c1cc(S(=O)(=O)N2CCOCC2)ccc1F)NC1CC1 the GFP response vs DMSO was 91.4% (inactive).
In the case of CC1=CC=CN2C1=NC(=O)CC2(C)C(=O)N(CC(=O)NC1CCCC1)c1ccccc1C (stereo not given), the GFP response vs DMSO is reported as 99.9% (inactive).
For Cc1ccccc1OCC(=O)NNC(=O)c1ccc(-n2cncn2)c([N+](=O)[O-])c1, the GFP response vs DMSO was 106% (inactive).
In the case of Cc1cc(C)nc(N2C(=O)CC(Cc3ccccc3)C2=O)n1 (stereo not given), the GFP response vs DMSO is reported as 112% (inactive).
For O=C(CCCOc1ccccc1)NNC(=O)c1ccc(Cl)cc1, the GFP response vs DMSO was 109% (inactive).
With CC(C)Cc1nnc(NC(=O)CCNC(=O)c2ccccc2Cl)s1 the GFP response vs DMSO was 105% (inactive).
With C#CCO[C@@H]1C[C@H](n2cnc3c(=O)[nH]c(NC(=O)C(C)C)nc32)O[C@@H]1CO the GFP response vs DMSO was 87.2% (inactive).
For Cc1ccc(C)c(NC(=O)CCC(=O)N/N=C2/CC(=O)CC(C)(C)C2)c1, the GFP response vs DMSO was 96.2% (inactive).
For O=C(O)CCCCOn1ccnc1, the GFP response vs DMSO was 91.2% (inactive).
For Nc1nc(NCc2ccccc2)n(-c2ccccc2)n1, the GFP response vs DMSO was 99.9% (inactive).
In the case of COc1ccc(C(C)(C)C)cc1NC(=O)CCN1C(=O)C2CCCCC2C1=O (stereo not given), the GFP response vs DMSO is reported as 112% (inactive).
With CN(C)C(CNC(=O)c1ccc(OCc2cn3ccccc3n2)cc1)c1ccco1 (stereo not given) the GFP response vs DMSO was 97.7% (inactive).
For O=C(CN1CCN(S(=O)(=O)c2cc(Cl)ccc2Cl)CC1)c1ccc(O)c(O)c1, the GFP response vs DMSO was 94.9% (inactive).
With COC(=O)c1sccc1-n1cccc1C(=O)C(=O)N1CCCCC1 the GFP response vs DMSO was 92.6% (inactive).
In the case of Cn1nccc1C(=O)NC1CCCc2c1cnn2-c1ccc(F)cc1F (stereo not given), the GFP response vs DMSO is reported as 95.7% (inactive).
For COc1cccc(NC(=O)C(Sc2nc3ccccc3c(=O)n2CC(C)C)c2ccccc2)c1 (stereo not given), the GFP response vs DMSO was 98.7% (inactive).
In the case of O=C(OCC(=O)N1CCCCCC1)c1cnc(Cl)c(Cl)c1, the GFP response vs DMSO is reported as 97.1% (inactive).
In the case of CN(C)N(C)C(=O)C(O)(c1ccccc1)c1ccccc1, the GFP response vs DMSO is reported as 109% (inactive).
With O=C(NCc1ccc(F)cc1)C1CCN(C(=O)Nc2ccc(F)cc2)CC1 the GFP response vs DMSO was 96.4% (inactive).
For O=C(Nc1c2c(nn1-c1cccc(Cl)c1)CS(=O)(=O)C2)c1cccs1, the GFP response vs DMSO was 90.9% (inactive).
In the case of CC(=O)Nc1ccc(S(=O)(=O)NCC(=O)OCC(=O)c2ccc[nH]2)cc1, the GFP response vs DMSO is reported as 107% (inactive).
With N#Cc1ccccc1NC(=O)COc1c(Br)cc(Br)c2cccnc12 the GFP response vs DMSO was 96.8% (inactive).
In the case of Cc1nn(Cc2ccccc2)c(C)c1C(=O)N1CCN(CC(=O)Nc2ccccc2Cl)CC1, the GFP response vs DMSO is reported as 99.8% (inactive).
In the case of O=C1[C@@H]2C(c3cccnc3)=NO[C@@H]2C(=O)N1c1ccc(Cl)cc1Cl, the GFP response vs DMSO is reported as 112% (inactive).
With CC(=O)C[C@H](O)CC(=O)[C@@H]1OC(=O)[C@@H](C)C/C=C\Cc2ccccc21 the GFP response vs DMSO was 98.2% (inactive).
For CC(C)c1ccc(NC(=O)CCN2C(=O)c3ccc([N+](=O)[O-])cc3C2=O)cc1, the GFP response vs DMSO was 111% (inactive).
For CCCCn1nc(C(=O)N2CCc3ccccc32)c2ccccc2c1=O, the GFP response vs DMSO was 98.5% (inactive).
In the case of Cc1ccc(NC(=O)CSc2nn3c(=O)c(C)nnc3s2)cc1Cl, the GFP response vs DMSO is reported as 93.9% (inactive).
In the case of CSc1ccc(S(=O)(=O)NCC(=O)OCC(=O)NC2(C#N)CCCCC2)cc1[N+](=O)[O-], the GFP response vs DMSO is reported as 108% (inactive).
With COc1cc(C)ccc1OCC(=O)OCC(=O)c1ccc[nH]1 the GFP response vs DMSO was 100% (inactive).
In the case of COC(c1ccccc1)(c1ccccc1)C(Oc1nc(C)cc(C)n1)C(=O)O (stereo not given), the GFP response vs DMSO is reported as 98.3% (inactive).
For O=C(c1cccc(F)c1)N1CCN(c2ccc([N+](=O)[O-])c3cccnc23)CC1, the GFP response vs DMSO was 90.5% (inactive).
In the case of Cn1nnnc1SCC(=O)Nc1ccccc1C(=O)NC1CC1, the GFP response vs DMSO is reported as 102% (inactive).
With O=C(CSc1cccc[n+]1[O-])NCCCc1ccccc1 the GFP response vs DMSO was 101% (inactive).
With Cc1cc(C(F)(F)F)nn1CC(=O)N1CCCC1 the GFP response vs DMSO was 97.4% (inactive).
In the case of NC(=O)C1CC=CCC1C(=O)OCC(Cl)=C(Cl)Cl (stereo not given), the GFP response vs DMSO is reported as 105% (inactive).
In the case of CCC(C)n1c(-c2cc(OC)c(OC)c(OC)c2)nc2nc3ccccc3nc21 (stereo not given), the GFP response vs DMSO is reported as 101% (inactive).
For CCC1(C)Cc2c(sc3nnn(CC(=O)Nc4ccc(Cl)cc4)c(=O)c23)CO1 (stereo not given), the GFP response vs DMSO was 98% (inactive).
For CC(C)N1C(=O)N(c2ccccc2)C(C)(O)CC1(C)C (stereo not given), the GFP response vs DMSO was 99.2% (inactive).
For Cc1oc(C(N)=O)cc1COc1ccc(C(N)=O)cc1, the GFP response vs DMSO was 101% (inactive).
With Cc1cccc(C)c1NC(=O)C1(N(C(=O)c2ccccn2)c2ccc(O)cc2)CCCCC1 the GFP response vs DMSO was 97.2% (inactive).
With O=C(Nc1nccs1)c1cc(S(=O)(=O)N2CCOCC2)c(Cl)cc1Cl the GFP response vs DMSO was 100% (inactive).
In the case of Cc1cccc(Nc2nc3c(S(=O)(=O)c4ccccc4)nnn3c3ccccc23)c1C, the GFP response vs DMSO is reported as 224% [may fluoresce green] (active).
With C=CCNC(=S)/N=c1/ccccn1Cc1ccccc1 the GFP response vs DMSO was 108% (inactive).
With Cc1ccc(NC(=O)Cn2cccc2C2=NC(c3ccccc3)CO2)c(C)c1 (stereo not given) the GFP response vs DMSO was 103% (inactive).
In the case of O=C(O)C(F)(F)C(NCc1ccccc1)c1ccccc1 (stereo not given), the GFP response vs DMSO is reported as 102% (inactive).
For CCn1cc(C(=O)N2CC(C)CC(C)C2)c(=O)c2cc(S(=O)(=O)N3CCCC3)ccc21 (stereo not given), the GFP response vs DMSO was 93.8% (inactive).
For CCOc1ccc(C2NC(=S)NC3=C2CCc2ccccc23)cc1 (stereo not given), the GFP response vs DMSO was 103% (inactive).
In the case of Cc1cccc(CSc2nc3c(c(=O)n2C)SCC3)c1, the GFP response vs DMSO is reported as 91.2% (inactive).
For CCc1ccc(NC(=O)C(=O)NNC(=O)c2cccs2)cc1, the GFP response vs DMSO was 107% (inactive).
In the case of C=CCC(C(=O)c1ccccc1)[N+](C)(C)CC=C (stereo not given), the GFP response vs DMSO is reported as 96.9% (inactive).
With C/C=C/c1ccc(OCC(=O)NNC(=O)CN(C)S(=O)(=O)c2ccc(C)cc2)c(OC)c1 the GFP response vs DMSO was 91.6% (inactive).
With O=C1CCC/C=C/C[C@@H](CC(=O)N(CCO)Cc2ccccc2)C(=O)NC[C@H](c2ccccc2)O1 the GFP response vs DMSO was 96.8% (inactive).
With Cc1nn2cc(-c3ccc(Cl)cc3)cnc2c1Br the GFP response vs DMSO was 102% (inactive).
For CCCCN(C(=O)c1ccc2ccccc2c1)c1c(N)n(CCCC)c(=O)[nH]c1=O, the GFP response vs DMSO was 92.5% (inactive).
With O=C(CCc1[nH]c2ccccc2c1Sc1ccccc1)N(CCO)CCO the GFP response vs DMSO was 99.2% (inactive).
In the case of CC(C)C[C@H](NC(=O)NCCc1ccc(Cl)cc1)C(=O)O, the GFP response vs DMSO is reported as 99.6% (inactive).
For CC1(C)NC(=O)N(CC(=O)N2CCN(S(=O)(=O)c3ccccc3F)CC2)C1=O, the GFP response vs DMSO was 95.5% (inactive).
In the case of Cc1ccc2cc(C)c(N3CCC(C)CC3)nc2c1, the GFP response vs DMSO is reported as 108% (inactive).
For CCOc1ccc2oc(C(=O)N(CC)CC(=O)Nc3ccc(NC(C)=O)cc3)c(C)c2c1, the GFP response vs DMSO was 103% (inactive).
In the case of COC(=O)c1cc(NC(=O)c2cc(C(C)(C)C)nn2Cc2cccc(C)c2)ccc1N1CCOCC1, the GFP response vs DMSO is reported as 97% (inactive).
For Cn1nnnc1SCC(=O)Nc1cccc(S(=O)(=O)N2CCCCC2)c1, the GFP response vs DMSO was 77.3% (inactive).
In the case of O=C(Nc1cc(S(=O)(=O)N2CCOCC2)ccc1N1CCOCC1)c1c(F)cccc1Cl, the GFP response vs DMSO is reported as 103% (inactive).
With COCCn1c(SCC(=O)Nc2ccccc2F)nc2c(c1=O)SCC2 the GFP response vs DMSO was 96.5% (inactive).
In the case of CCOc1ncccc1C(=O)OCC(=O)Nc1cccc(S(=O)(=O)N2CCCCCC2)c1, the GFP response vs DMSO is reported as 100% (inactive).
